Experimental data reported in PubChem BioAssay AID624138 (Broad Institute, 2012).
The whole screen tested about 17,000 compounds, of which about 35 (0.2%) were called active.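 The calls were made as follows: active = compounds whose four printed spots each show fluorescence over background unusually high for their array block, chance value under 7%; inactive = the rest.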 The full list was thinned out, with actives kept by preference.

Each compound was assayed against Signal transducer and activator of transcription 3 (Homo sapiens) (UniProt P40763) (assay: small molecules binding His-tagged STAT3 – biochemical, small molecule microarray, single point, set 2, primary screen (AID 624138)). Settings: anti-His fluorescence.
Chain of Signal transducer and activator of transcription 3 (Homo sapiens) (P40763 whole entry, looked up): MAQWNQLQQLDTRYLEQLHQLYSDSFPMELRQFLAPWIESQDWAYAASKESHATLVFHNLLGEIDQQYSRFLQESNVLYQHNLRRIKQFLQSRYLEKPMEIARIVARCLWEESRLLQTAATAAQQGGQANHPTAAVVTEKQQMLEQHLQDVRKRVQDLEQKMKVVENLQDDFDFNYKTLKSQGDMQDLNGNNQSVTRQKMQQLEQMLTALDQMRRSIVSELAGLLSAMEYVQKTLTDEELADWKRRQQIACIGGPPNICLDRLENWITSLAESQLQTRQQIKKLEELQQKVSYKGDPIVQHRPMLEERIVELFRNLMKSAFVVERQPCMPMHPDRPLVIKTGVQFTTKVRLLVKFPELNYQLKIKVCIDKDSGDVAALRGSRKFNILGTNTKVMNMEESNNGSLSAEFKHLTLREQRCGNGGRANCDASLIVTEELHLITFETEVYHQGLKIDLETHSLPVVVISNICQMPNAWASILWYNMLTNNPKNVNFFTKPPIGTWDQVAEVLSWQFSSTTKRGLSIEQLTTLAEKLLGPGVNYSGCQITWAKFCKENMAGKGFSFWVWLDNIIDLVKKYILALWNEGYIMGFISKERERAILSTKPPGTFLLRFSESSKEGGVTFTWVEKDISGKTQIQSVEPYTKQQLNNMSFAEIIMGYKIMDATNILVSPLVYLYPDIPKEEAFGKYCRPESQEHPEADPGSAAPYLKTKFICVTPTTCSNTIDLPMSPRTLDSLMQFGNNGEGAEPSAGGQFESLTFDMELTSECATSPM
`c1cncc(CNCCc2c[nH]c3ccccc23)c1` was tested, and the outcome was “active”.
With `CC(=O)c1c(O)c(C)c(O)c(Cc2c(O)c3c(c(C(=O)/C=C/c4ccccc4)c2O)OC(C)(C)C=C3)c1O` the outcome was “inactive”.
In the case of `Cc1ccc(OC(=O)N(C)C[C@@H]2OCc3cnnn3CCCC(=O)N([C@H](C)CO)C[C@@H]2C)cc1`, the outcome is reported as “inactive”.
For `C[C@H]1CCC/C=C/C2C[C@H](O)C[C@H]2[C@H](O)/C=C\C(=O)O1` (stereo not given in full), the outcome was “inactive”.
In the case of `COc1ccc2[nH]cc(CCNCc3ccc(Br)cc3)c2c1`, the outcome is reported as “inactive”.
